Experimental findings from PubChem BioAssay (NCATS) are described below.

Results filed as inconclusive are left out. Entries that show only a call come without a potency. Activity calls are given as the source filed them. Unless noted, calls follow the shape of the dose curve; as a rule, active = well fitted curve in the direction sought with a large enough effect; inconclusive = small, poorly fitted or top-dose-only effect, or another doubt; inactive = no such curve, though single readings can be large; an effect the other way counts as inactive or inconclusive.

For assay [1], the target named is Mitogen-activated protein kinase 10 (Mus musculus) (UniProt Q61831). The assay is described as follows: JNK3 AlphaScreen Assay (AID 530; active = well fitted curve in either direction with a large enough effect, not every such curve was filed as active;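 also: kinase came from lysate of stimulated human HepG2 cells; signal reports phosphorylation of biotinylated GST-cJun 1-79 at Ser73 with 10 µM ATP; series mostly up to about 57 µM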). The method in brief: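 HepG2 lysate (IL-1b/TNFa pre-activated) + biotin-GST-cJun 1-79 + anti-pSer73 cJun; cpd titration, 15 min RT; ATP 10 uM start; Tris pH 7.6, MgCl2, DTT, vanadate; beads in EDTA buffer; AlphaScreen.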
For orientation: Bead proximity is the source of the signal in Alpha formats.

Assay [2] deals with Cytochrome P450 3A4 (Homo sapiens) (UniProt P08684). The assay can be described thus: qHTS Assay for Inhibitors and Substrates of Cytochrome P450 3A4 (AID 884). Also: nearly all actives have a fitted effect of over 50% in size. Also: potency is read from the fitted curve at half-maximal effect. The method in brief:
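Luminescent readout of luciferin produced by CYP3A4 (20 nM) dealkylation of Luciferin-PPXE, 25 uM (its KM). NADPH-driven reaction ran 60 min at RT after 10 min compound preincubation; data scaled to 57 uM ketoconazole as 100% inhibition.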
A general note: qHTS replaces the single test concentration by a dilution series.

The target in assay [3] is Calcium and integrin-binding protein 1 (Homo sapiens) (UniProt Q99828). The assay can be described thus: Primary qHTS for Identification of Calcium Integrin Binding Protein 1 (CIB1) Competitor (AID 1508620). Also: top concentration of the series differs between compounds. The method in brief: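 Fluorescence polarization competition: GST-tagged CIB1 (1 uM final) preincubated with compound 15 min at room temperature, then FITC-labelled alphaIIb peptide (100 nM final) added. After 15 min at room temperature, polarization read at Ex 480/Em 540.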
Chain of Calcium and integrin-binding protein 1 (Homo sapiens) (Q99828 whole entry, looked up): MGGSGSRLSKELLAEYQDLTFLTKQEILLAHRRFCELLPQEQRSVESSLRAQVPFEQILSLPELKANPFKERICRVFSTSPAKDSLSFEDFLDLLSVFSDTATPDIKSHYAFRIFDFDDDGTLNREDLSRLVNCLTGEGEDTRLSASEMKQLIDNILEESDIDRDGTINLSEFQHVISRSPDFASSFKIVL

Chain of Cytochrome P450 3A4 (Homo sapiens) (P08684 whole entry, looked up): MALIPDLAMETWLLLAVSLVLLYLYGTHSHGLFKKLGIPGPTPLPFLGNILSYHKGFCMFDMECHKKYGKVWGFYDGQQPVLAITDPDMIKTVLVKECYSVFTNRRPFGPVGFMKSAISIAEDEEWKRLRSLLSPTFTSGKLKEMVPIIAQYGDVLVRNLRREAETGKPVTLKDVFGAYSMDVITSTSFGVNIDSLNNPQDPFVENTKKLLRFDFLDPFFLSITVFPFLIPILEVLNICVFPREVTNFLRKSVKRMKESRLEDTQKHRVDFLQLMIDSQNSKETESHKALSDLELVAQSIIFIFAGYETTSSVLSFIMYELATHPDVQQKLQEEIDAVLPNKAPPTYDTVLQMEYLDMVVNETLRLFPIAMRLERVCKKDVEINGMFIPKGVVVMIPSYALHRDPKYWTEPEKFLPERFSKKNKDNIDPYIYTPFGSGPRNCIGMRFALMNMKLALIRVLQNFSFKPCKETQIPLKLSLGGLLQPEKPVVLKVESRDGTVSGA

For the compound `CCCn1c(C)nc2c(NCCCN(CC)CC)nc(C)nc21`, the call in assay [1] was inactive. The Potency result in assay [2] and in assay [3] was “inactive” in each case.
As to `CCCn1c(C)nc2c(NCCCN3CCCCC3C)nc(C)nc21` (stereo not given), the outcome in assay [1] was inactive. The Potency result in assay [2] and in assay [3] was “inactive” each time.
On to `COCCNc1nc(C)nc2c1nc(-c1ccccc1)n2CC1CCN(C)CC1`, for which the call in assay [1] was inactive. For the same compound, the Potency entry in assay [2] and in assay [3] was “inactive” throughout.
Consider `CCCn1c(C)nc2c(N3CCN(C)CC3)nc(C)nc21`, for which the result in assay [1] was inactive. Also, the Potency entry in assay [2] and in assay [3] was “inactive” each time.
In the case of `CCCn1c(C)nc2c(NC(C)CN(C)C)nc(C)nc21` (stereo not given), the outcome in assay [1] was inactive. Further, the Potency entry in assay [3] was “inactive”.
`CCCn1c(C)nc2c(N3CCC(N(C)C)C3)nc(C)nc21` (stereo not given): in assay [1], the compound was classed as inactive. Moreover, the Potency result in assay [2] and in assay [3] was “inactive” throughout.
As to `Cc1nc(NCCO)c2nc(-c3ccccc3)n(CC3CCN(C)CC3)c2n1`, the result in assay [1] was inactive. The Potency entry in assay [2] and in assay [3] was “inactive” each time.
On to `CCCn1c(C)nc2c(NCCCN(CCO)CCO)nc(C)nc21`, for which the call in assay [1] was inactive. Further, the Potency result in assay [3] is “inactive”.
As to `Cc1nc(N2CCOCC2)c2nc(-c3ccccc3)n(CCN3CCOCC3)c2n1`, the call in assay [1] was inactive. In addition, the Potency result in assay [3] was “inactive”.
With `COCCNc1nc(C)nc2c1nc(-c1ccccc1)n2CCN(C)C`, the compound was called inactive in assay [1]. Moreover, the Potency result in assay [2] and in assay [3] was “inactive” in each case.
In the case of `CCCn1c(C)nc2c(N(CCN(CC)CC)CCN(CC)CC)nc(C)nc21`, the compound was classed as inactive in assay [1]. For the same compound, the Potency entry in assay [2] and in assay [3] was “inactive” in each case.
As to `CCCn1c(-c2ccc(F)cc2)nc2c(NCCN3CCCCC3)nc(C)nc21`, the compound was called inactive in assay [1]. Further, the Potency entry in assay [3] was “inactive”.
As for `CCCn1c(C)nc2c(N(C)CCN(C)C)nc(C)nc21`, in assay [1], the compound was classed as inactive. For the same compound, the Potency entry in assay [2] and in assay [3] was “inactive” in each case.
With `CCCn1c(C)nc2c(NCCOC)nc(C)nc21`, in assay [1], the outcome was inactive. Besides, the Potency entry in assay [2] and in assay [3] was “inactive” throughout.
Take `Cc1nc(NCc2ccccc2)c2nc(-c3ccccc3)n(CC3CCN(C)CC3)c2n1`: in assay [1], the call was inactive. For the same compound, the Potency result in assay [2] and in assay [3] was “inactive” each time.
`CCCn1c(C)nc2c(N3CCC(N4CCN(C)CC4)CC3)nc(C)nc21`: the compound was called inactive in assay [1]. For the same compound, the Potency entry in assay [2] and in assay [3] was “inactive” in each case.
Take `CCN(CC)CCCn1c(-c2ccccc2)nc2c(N3CCOCC3)nc(C)nc21`: the outcome in assay [1] was inactive. For the same compound, the Potency entry in assay [2] and in assay [3] was “inactive” each time.
In the case of `CCN(CC)CCn1c(-c2ccccc2)nc2c(N3CCOCC3)nc(C)nc21`, the compound was called inactive in assay [1]. The Potency result in assay [2] and in assay [3] was “inactive” each time.
For `Cc1nc(N2CCOCC2)c2nc(-c3ccccc3)n(CC3CCN(C)CC3)c2n1`, in assay [1], the outcome was inactive. The Potency result in assay [2] and in assay [3] was “inactive” in each case.
Turning to `CCCn1c(C)nc2c(NCCN3CCCCC3)nc(C)nc21`, the outcome in assay [1] was inactive. Also, the Potency entry in assay [2] and in assay [3] was “inactive” in each case.
Turning to `CCCCNc1nc(C)nc2c1nc(C)n2CCC`, the outcome in assay [1] was inactive. For the same compound, in assay [3], the Potency entry is “inactive”.
Consider `CCCn1c(C)nc2c(NC3CCCCC3)nc(C)nc21`, for which, in assay [1], the call was inactive. Also, the Potency result in assay [3] was “inactive”.
As for `CCCn1c(C)nc2c(NCCCCN(C)C)nc(C)nc21`, the result in assay [1] was inactive. Also, the Potency result in assay [2] and in assay [3] was “inactive” each time.
As to `CCN(CC)CCn1c(-c2ccccc2)nc2c(NCCO)nc(C)nc21`, the result in assay [1] was inactive. The Potency result in assay [2] and in assay [3] was “inactive” in each case.
Regarding `CCCn1c(-c2ccc(F)cc2)nc2c(NCCN(C)C)nc(C)nc21`, the compound was called inactive in assay [1]. Further, the Potency result in assay [2] and in assay [3] was “inactive” each time.
For `CCCn1c(C)nc2c(NC3CCN(Cc4ccccc4)CC3)nc(C)nc21`, the compound was classed as inactive in assay [1]. Besides, the Potency entry in assay [2] and in assay [3] was “inactive” throughout.
On to `COCCN(CCOC)c1nc(C)nc2c1nc(-c1ccccc1)n2CCN1CCCC1`, for which the result in assay [1] was inactive. Also, the Potency entry in assay [3] is “inactive”.
Regarding `CCCn1c(-c2ccc(F)cc2)nc2c(NC(C)CCCN(CC)CC)nc(C)nc21` (stereo not given), in assay [1], the compound was classed as inactive. The Potency in assay [2] is 10 µM (active). For the same compound, in assay [3], the Potency result is “inactive”.
In the case of `CCN(CC)CCCCn1c(-c2ccccc2)nc2c(Nc3ccccc3)nc(C)nc21`, in assay [1], the compound was called inactive. Besides, the Potency entry in assay [2] and in assay [3] was “inactive” in each case.
Take `CCCn1c(-c2ccc(F)cc2)nc2c(NC3CCN(Cc4ccccc4)CC3)nc(C)nc21`: the compound was called inactive in assay [1]. For the same compound, the Potency result in assay [2] and in assay [3] was “inactive” throughout.
As to `Cc1nc(N2CCOCC2)c2nc(-c3ccccc3)n(CCCN(C)C)c2n1`, the compound was classed as inactive in assay [1]. The Potency entry in assay [2] and in assay [3] was “inactive” each time.
Turning to `CCCn1c(C)nc2c(NCC3CCCN3CC)nc(C)nc21` (stereo not given), in assay [1], the call was inactive. The Potency result in assay [2] and in assay [3] was “inactive” in each case.
On to `CCCn1c(C)nc2c(NCCCCN3CCCC3)nc(C)nc21`, for which, in assay [1], the call was inactive. Also, the Potency result in assay [2] and in assay [3] was “inactive” each time.
Take `CCCn1c(C)nc2c(NCCN(C)C)nc(C)nc21`: the outcome in assay [1] was inactive. Moreover, the Potency result in assay [2] and in assay [3] was “inactive” throughout.
